Screening results (PubChem)
An excerpt weighted towards active compounds, which were near 6.9% of everything screened.
Vif-A3G inh = inhibitors of Vif-APOBEC3G interaction | Q9HC16 | HeLa A3G-eYFP + Vif (tagged APOBEC3G with the HIV-1 protein that degrades it), YFP fluorescence, overnight | Potency, µM (doses to about 46.1 µM), actives largely listed as inhibitors | 410,000 compounds, 0.076% hits; also: nearly all actives have a fitted effect of over 60% in size
Target sequence (Q9HC16 whole entry, looked up): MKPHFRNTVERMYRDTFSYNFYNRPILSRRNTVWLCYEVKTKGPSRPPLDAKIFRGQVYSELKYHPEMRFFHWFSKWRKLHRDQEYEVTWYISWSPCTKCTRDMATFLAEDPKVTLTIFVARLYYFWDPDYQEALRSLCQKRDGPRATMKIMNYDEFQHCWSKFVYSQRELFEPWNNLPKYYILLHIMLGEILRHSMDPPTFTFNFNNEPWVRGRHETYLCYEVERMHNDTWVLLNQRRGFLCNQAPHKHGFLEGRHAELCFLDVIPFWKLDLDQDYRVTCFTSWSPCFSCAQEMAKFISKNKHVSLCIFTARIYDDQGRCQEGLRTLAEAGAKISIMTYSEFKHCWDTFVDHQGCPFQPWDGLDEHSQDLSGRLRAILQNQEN
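Read-out is eYFP fluorescence (Ex 488/Em 500-530) from Vif-expressing HeLa A3G-eYFP cells; more signal means A3G escaped Vif-mediated degradation. Cells plated overnight, compound pinned in, incubated overnight at 37 deg C.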
IL1B secr inh = inhibitors of inflammasome signaling (IL-1 beta secretion); THP-1 LPS/ATP IL-1B secretion, AlphaLISA, 16 h; active compounds read low; activity change, % at 57.5 µM; 360,000 compounds, 4.7% hits; in the data active = activity change below about -50%; inconclusive = mostly about -30% to -49%
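THP-1 cells pretreated 1 hr with compounds (up to 57.5 uM final), then stimulated with LPS (250 ng/mL final) plus ATP (1.25 mM final); secreted IL-1B measured by AlphaLISA after 16 hr, decreased signal indicating inhibition.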
Vif-A3F inh = blocks the Vif interaction with APOBEC3F; Potency, µM (titrated, usually from 46.1 µM); 390,000 compounds, 0.2% hits; AID 602313; HeLa A3F-eYFP + Vif (tagged APOBEC3F with the HIV-1 protein that degrades it), YFP fluorescence increase; also: nearly all actives have a fitted effect of over 65% in size
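HeLa cells stably expressing Vif plus C-terminally eYFP-tagged A3F were seeded, incubated overnight at 37 deg C, dosed with compound, incubated overnight again at 37 deg C. Yellow fluorescence (Ex 488/Em 500-530) reported blocked Vif-mediated A3F-eYFP degradation.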
SW480 rerep = induces DNA re-replication in SW480 colon adenocarcinoma cells | SW480 DNA re-replication, Hoechst DNA content imaging, 48 h | Potency, µM (top dose mostly 46.1 µM), most hits filed as activators | 340,000 compounds, 1.8% hits | AID 624297; also: nearly all actives have a fitted effect of over 55% in size
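Cells (250 per well) received 23 nL compound or DMSO by pin tool and were kept 48 hr at 37 C, 5% CO2. Nuclei were then stained with Hoechst for 40 min and scanned for DNA content.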
MCF10A rerep = inducers of DNA re-replication in MCF 10A breast cells | MCF 10A DNA re-replication, Hoechst nuclear intensity, 48 h | Potency, µM (doses to about 46.1 µM), actives largely listed as activators | 350,000 compounds, 2.9% hits; also: nearly all actives have a fitted effect of over 50% in size
Giardia kill = Giardia lamblia killing. Giardia lamblia trophozoite viability. activity change, % at 7.66 µM, hits read low. 340,000 compounds, 0.15% hits; in the data active = activity change below about -80%; inconclusive = between about -30% and that limit;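 also: parasites exposed to compound for two days anaerobically before the ATP read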
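Compounds were tested on trophozoites seeded at 100 cells/well and held 48 hrs at 37 deg C anaerobically. An ATP-based luminescent kit measured the remaining live cells.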
Numbers stand for hits; – = inactive; ? = inconclusive; · = no result shown. Unless noted, calls follow the shape of the dose curve; as a rule, active = well fitted curve in the direction sought with a large enough effect; inconclusive = small, poorly fitted or top-dose-only effect, or another doubt; inactive = no such curve, though single readings can be large; an effect the other way counts as inactive or inconclusive.

SMILES	Vif-A3G inh	IL1B secr inh	Vif-A3F inh	SW480 rerep	MCF10A rerep	Giardia kill
COC(=O)c1c(C)[nH]c(O)c1C=Nc1ccc(C(C)C)cc1	–	-101	–	–	?	–
Cc1ccc2oc(C(F)(F)C(F)F)cc(=O)c2c1	–	–	–	–	–	–
O=C(CN1CCCCC1)Nc1c2c(nc3ccccc13)N(c1ccccc1)CC2	?	-81	?	?	?	–
C1=Nc2ccccc2/C1=C/c1c[nH]c2ccccc12	–	·	·	·	·	·
Cc1ccc(N(C(=O)Cn2nnc(-c3ccc(F)cc3)n2)C(C(=O)NC(C)(C)C)c2ccncc2)cc1 (centres undefined)	–	-69	–	–	–	–
COc1ccc(NC(C)=O)cc1S(=O)(=O)N1CCc2ccccc21	–	–	–	–	?	–
CCN1CCN(c2ccc(S(=O)(=O)N3CCOCC3)cc2NC(=O)/C=C/c2ccc([N+](=O)[O-])cc2)CC1	–	-106.0	?	?	?	–
COc1cc(OC)c2c(-c3cccc(-c4ccc(OC)c(OC)c4)c3)cc(=O)oc2c1	–	–	–	2.06µM	1.3µM	–
Cc1noc(C)c1C(=O)OCC(=O)Nc1ccccc1SCC#N	–	–	22.4µM	?	–	–
O=C(N/N=C/c1cccc(O)c1)c1ccc(COc2ccccc2Br)cc1	–	-68.0	?	–	23.1µM	–
O=C(Nc1ccc(CN2CCCCC2)cc1)c1sc2ccccc2c1Cl	–	-57	–	?	?	–
O=C(Cc1ccccc1F)Nc1ccc(SC(F)F)cc1	–	-55	?	–	–	–
CCCc1nn2c(=O)cc(COC(=O)c3cccc(NC(=O)COc4ccccc4C)c3)nc2s1	–	·	–	·	·	·
Cc1ccccc1OC(=O)CSc1nnc(-c2ccc(F)cc2)o1	–	·	–	·	·	·
COc1ccccc1NC(=O)c1cc2ccccc2o1	–	–	–	–	–	–
O=C(Cn1cc(S(=O)(=O)Cc2ccc(F)cc2)c2ccccc21)NCc1ccccc1Cl	–	·	–	·	·	·
COc1ccc(-c2cc(C(F)(F)F)nc(N3CCCCC3)n2)cc1OC	–	–	·	–	?	–
CC(C)(C)c1ccc(OCC(=O)Nc2c(C(=O)c3ccc(F)cc3)oc3ccccc23)cc1	–	·	–	·	·	·
CCn1ccc2cc(S(=O)(=O)N3CCC(C(=O)NCc4ccc(OC)cc4)CC3)ccc21	–	·	–	·	·	·
COc1cc(C2CC(c3c(C)cc(C)[nH]c3=O)=NN2c2ccccc2F)cc(OC)c1OC (centres undefined)	–	–	–	?	23µM	–
COc1ccccc1N1CCN(C(=O)c2cnn(-c3cccc(Cl)c3)c2C2CCN(C(=O)OC(C)(C)C)CC2)CC1	–	·	–	·	·	·
COc1ccc(C2CCCN2C(=S)Nc2cccc(Cl)c2)cc1OC (centres undefined)	–	-87	–	–	–	–
Oc1c(C(c2ccc(F)cc2)N2CCCC2)sc2nc(-c3ccco3)nn12 (centres undefined)	–	·	–	·	·	·
CCN1CC=C2C(C#N)=C(N)C(C#N)(C#N)C(c3cc(Cl)ccc3Cl)C2C1 (centres undefined)	–	–	–	–	16.4µM	–
CC1CCN(CC(=O)Nc2nc(-c3ccccc3)cs2)CC1	–	–	–	–	?	–
COC(=O)c1cc2occc2n1Cc1nc(-c2cccc(Br)c2)oc1C	–	·	–	·	·	·
Cc1nc(NC(=O)C2CC2)sc1C(=O)Nc1cccc(Cl)c1	–	–	–	–	–	–
COC(=O)c1c(C)[nH]c(O)c1C=Nc1ccc(Oc2ccccc2)cc1	–	–	–	–	–	–
O=C(Nc1ccc(N2CCN(c3ncccc3C(F)(F)F)CC2)nc1)c1cccs1	–	-100.5	?	–	?	–
